# Columns and labels:
# Assay in all cases: PBM binding z-score (relative to random genomic background probes); higher = stronger binding; sequences stand for … in GC…GCGATTGACAGCGTAGAATGAAGG
# [1] = system: RARb homodimer (NR concentration 270 nM)
# Outline: (§1)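 Custom Agilent 4×180K protein-binding microarrays carried double-stranded probes, each with a 34-nt variable region. These regions held direct-repeat seeds, single-nucleotide variants, half-site ablations and random human genomic background sequences. Ligand-free nuclear receptor dimers were incubated on the arrays for 1 h, antibodies against each partner (one per run) detected binding, and scanned fluorescence was regression-normalized. Binding z-scores take the random background probes as reference.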
# [2] = system: RARg:RXRa (NR concentration 270 nM, RXRa partner concentration 90 nM)
# Outline: as §1
# [3] = system: RARg homodimer (NR concentration 270 nM)
# Outline: as §1
# [4] = system: RXRa DBDmut IVT, anti-RXR (DBD mutation: RXRa K156A/R161A, NR concentration 90 nM)
# Outline: as §1
# [5] = system: RXRa homodimer (NR concentration 180 nM)
# Outline: as §1
# [6] = system: THRa:RXRa (NR concentration 90 nM, RXRa partner concentration 90 nM)
# Outline: as §1
# [7] = system: THRa homodimer (NR concentration 90 nM)
# Outline: as §1
# [8] = system: VDR homodimer (NR concentration 270 nM)
# Outline: as §1
Sequence,PBM binding z-score [1],PBM binding z-score [2],PBM binding z-score [3],PBM binding z-score [4],PBM binding z-score [5],PBM binding z-score [6],PBM binding z-score [7],PBM binding z-score [8]
GATTCAGGGTCAAGGCCAGAGTACGCGTATTGAT,4.04,6.08,5.81,3.03,7.1,3.87,2,3.02
GGTAGCAGGCCATTTGGGTCACTCAATGACGGGC,2.01,1.27,1.83,-0.513,0.775,1.84,0.696,0.494
TCTAGTTGGTCACGCAGGTCACACACGACGGGTA,3.63,3.59,3.7,1.03,3.08,2.92,1.81,1.76
TTGAGTAGGTTAGTCGGGGCATTCAGCCAACATA,0.969,0.218,0.145,0.265,0.0452,1.43,0.699,1.25
CCACCAAGGTGAACAAGGTCGTTGATTACTATTC,2.39,2.05,1.62,1.32,2.07,3.42,2.4,3.07
TTACCAAGGTGAGCTGAGGTCGTTGACCCAACTC,2,1.58,0.471,0.101,2.03,4.79,2.16,1.65
GCGACTGGCGCAAAGCAGGTTACCATAAGGTTGG,-0.0806,-0.27,-0.774,-0.791,-0.0574,0.636,-0.543,-0.861
GCCACTGGGGCAAAGCAGGTTACCATAAGGTTGG,1.08,0.357,0.651,-0.861,0.287,2.79,-0.169,-0.617
ATCCAAAGGTCGAAGGTGAGTATACCCACCCGAA,2.66,4.58,4.35,0.893,5.48,2.32,-0.204,0.849
CCTATTAGTTGAGCATAAGGGCAACCGAAGCTCG,1.42,0.728,0.652,0.381,0.162,1.58,0.923,0.43
ACCATTAGTTGAGACGAGGGCAACCGATAGGTTG,1.3,0.676,0.629,0.383,0.669,2.63,0.525,1.04
TCGAGTAGGTTCGGGGCATTCAGAATGGCGTCGA,-0.0297,-0.387,-0.609,0.913,-0.159,0.428,-0.274,1.09
AGAATGAGTTTATTAAGATCAGGGAATTGCGGTC,0.079,-0.0299,0.321,3.88,0.093,0.265,0.231,3.05
TCGAGTAGGTTAGTTGGGGCATTCAGCCAACATA,0.525,-0.065,-0.0945,0.0825,-0.226,1.01,-0.251,-0.0385
CCAGTCAGGTGAAAGGTAACTCAGTCTGGTACGC,0.929,1.2,0.727,0.124,1.42,1.95,1.04,-0.00335
TCATATGGGTAAAAGGTGAAAGTCGGTGTGGTAA,1.98,1.7,0.446,1.05,2.64,1.46,0.164,-0.0613
CCTACTGGGCCACGAATGGTCATTGATTCAGTGA,0.417,-0.0594,0.262,-0.448,-0.409,-0.231,-0.537,-0.38
ACAGACAGGTGAGTGAACGTAACTCAGCTGGACG,-0.371,-0.0638,0.417,-0.336,0.275,-0.437,-0.967,-0.683
CAAACTAGGTCACCGGAAGGTCAAATTCCGCATG,5.55,8.17,7.31,2.13,6.55,4.58,3.11,2.93
CTACCAAGGTGAACATGGTCGTTGATTACTATTC,1.25,1.06,1.14,0.571,0.87,2.25,1.03,-0.0794
TCGAATAGGTTAGTCGGGGCATTCAGCCAACATA,0.708,0.415,0.436,0.913,0.583,1.46,0.0462,0.528
CGTCAAAGTTCAAAGTAACGTAACAGAAAGCAGC,3.42,5.52,5.99,4.98,4.88,1.72,-0.272,4.15
TCTCTGAGGACACGAAAGGTCAGAGCTCGACATC,4.78,4.77,5.31,1.55,3.99,4.45,4.15,1.21
AGAATTAGGTTATACGTAGATCAGGGAAGAAAGT,0.51,0.538,0.552,0.428,0.592,0.759,0.539,0.454
ATCGAAAGGTTGACGAGGTGAGTATACACCGTTT,1.28,1.47,1.51,0.0329,1.65,2.62,0.747,0.362
CGGCCAAGGTCAAGGTCAGTGAAAGAGACTCGAA,5.16,6.85,7.69,3.48,6.81,4.33,2.89,2.95
CCCTACGGGTCAAGGTTATAGCACGGGTGGTACG,3.5,5.05,4.83,0.145,5.35,3.07,0.962,1.07
GATACAGGGTCAGCTAGAAGCCAGAGTATGGAAA,2.56,4.59,4.35,1.28,4.19,2.53,0.406,0.338

# Reference: the supplement of paper PMC6555819
